Consider 10 compounds from PubChem BioAssay (Tox21).

Unmarked numbers belong to inactive results. Results filed as inconclusive are left out. Activity calls are given as the source filed them. Unless noted, calls come from the whole dose curve.

The target of assay [1] is KiSS-1 receptor (Homo sapiens) (UniProt Q969F8). Briefly: Human kisspeptin (KISS1R) small molecule agonists, calcium flux assay in KISS1R-HEK293 cells (AID 1920064; active = well fitted activation curve with a large enough effect in the repeat runs). The gist of the method: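 Intracellular calcium mobilization in KISS1R-HEK293 cells was recorded by fluorescence (Ex/Em 480/540) for 3 min following compound addition to cells pre-loaded 1 h with calcium dye.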
Sequence of KiSS-1 receptor (Homo sapiens) (Q969F8 whole entry, looked up): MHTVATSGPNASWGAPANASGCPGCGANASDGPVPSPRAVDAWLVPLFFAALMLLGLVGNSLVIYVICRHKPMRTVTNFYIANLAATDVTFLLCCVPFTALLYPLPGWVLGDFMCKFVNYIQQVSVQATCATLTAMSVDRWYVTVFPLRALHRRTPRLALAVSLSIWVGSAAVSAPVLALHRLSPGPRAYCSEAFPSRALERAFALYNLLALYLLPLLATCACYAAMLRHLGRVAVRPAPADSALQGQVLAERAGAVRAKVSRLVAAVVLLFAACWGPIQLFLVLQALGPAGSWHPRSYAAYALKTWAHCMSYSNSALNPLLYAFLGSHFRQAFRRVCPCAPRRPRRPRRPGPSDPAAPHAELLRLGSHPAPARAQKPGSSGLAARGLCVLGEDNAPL
On the technique in general: Calcium assays in cells follow changes in intracellular calcium, usually with a dye or a luminescent sensor.

The nature of assay [2]: G protein-coupled receptor (GPCR) small molecule agonists, calcium flux assay: HEK293 wild type cell line counter screen (AID 1920065). The gist of the method: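 In this agonist-mode screen, ATP is the positive control and DMSO the vehicle. Cells grow 18 h before a 1 h dye incubation at 37 C; signal is taken at Ex/Em 480/540 over 3 min.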
Assay [3] can be described thus: p53 small molecule agonists, cell-based qHTS assay with human liver microsomes (AID 1963577).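 For activation: p53 response element beta-lactamase reporter cells with liver microsomes plus NADPH.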 Note: potency is the fitted concentration of half-maximal effect. The gist of the method:
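In this qHTS, p53 response-element beta-lactamase cells receive test compound together with a microsome/NADPH activating system (0.5 mg/mL final each) and are incubated 16 h at 37 C before LiveBLAzer fluorescence detection.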
On the technique in general: qHTS replaces the single test concentration by a dilution series.

Assay [4] is described as follows: p53 small molecule agonists, cell-based qHTS assay with rat liver microsomes: qHTS cell viability counter screen (AID 1963580). Note: nearly all actives have a fitted effect of over 45% in size. The procedure, abridged:
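HCT-116 p53RE-bla, 4,000 cells/well, 5 h pre-incubation; cpd + rat liver microsomes 0.5 mg/mL + NADPH 0.5 mg/mL (final); 16 h, 37 C; CellTiter-Glo, 30 min RT; luminescence.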

A short description of assay [5]: p53 small molecule agonists, cell-based qHTS assay: qHTS cell viability counter screen (AID 1963581). Note: nearly all actives have a fitted effect of over 45% in size. The gist of the method: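 Compounds are pinned onto HCT-116 p53RE-bla cells and left 16 h at 37 C. Following the reporter FRET read, ATP is quantified by CellTiter-Glo luminescence after 30 min at room temperature.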
Assay [6] in a line: p53 small molecule agonists, cell-based qHTS assay (AID 1963582; active = well fitted activation curve with a large enough effect in the signal ratio in the repeat runs, not every such curve was filed as active; the % refers to the signal ratio). The gist of the method: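 Agonist activity was scored from beta-lactamase FRET fluorescence in p53RE-bla cells treated 16 h at 37 C with compounds in DMSO, substrate incubation being 2 h at room temperature.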
Assay [7] has as its target 5-hydroxytryptamine receptor 2A (Homo sapiens) (UniProt P28223). The experiment in a line: 5-hydroxytryptamine receptor 2A (HTR2A) small molecule antagonists, cell-based qHTS assay (AID 1963586). Note: nearly all actives have a fitted effect of over 45% in size. Note: potency is the fitted concentration of half-maximal effect. The gist of the method: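 Antagonist-mode intracellular calcium assay: DOI (4 nM) added after 5 min compound pre-incubation at room temperature to dye-loaded HTR2A-CHO cells. Fluorescence followed for 3 min, sampled every second.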

For assay [8], the target named is Muscarinic acetylcholine receptor M1 (Homo sapiens) (UniProt P11229). Briefly: Cholinergic receptor muscarinic 1 (CHRM1) small molecule antagonists, cell-based qHTS assay (AID 1963588). Note: nearly all actives have a fitted effect of over 40% in size. Note: potency is the fitted concentration of half-maximal effect. The gist of the method: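 CHRM1-CHO calcium-flux assay, antagonist mode. Cells were seeded 18 h, dye-loaded 1 h at 37 C and given compound for 5 min at RT, then acetylcholine was added at 50nM. FDSS fluorescence was read 3 min; 15 concentrations, three runs.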
Sequence of Muscarinic acetylcholine receptor M1 (Homo sapiens) (P11229 whole entry, looked up): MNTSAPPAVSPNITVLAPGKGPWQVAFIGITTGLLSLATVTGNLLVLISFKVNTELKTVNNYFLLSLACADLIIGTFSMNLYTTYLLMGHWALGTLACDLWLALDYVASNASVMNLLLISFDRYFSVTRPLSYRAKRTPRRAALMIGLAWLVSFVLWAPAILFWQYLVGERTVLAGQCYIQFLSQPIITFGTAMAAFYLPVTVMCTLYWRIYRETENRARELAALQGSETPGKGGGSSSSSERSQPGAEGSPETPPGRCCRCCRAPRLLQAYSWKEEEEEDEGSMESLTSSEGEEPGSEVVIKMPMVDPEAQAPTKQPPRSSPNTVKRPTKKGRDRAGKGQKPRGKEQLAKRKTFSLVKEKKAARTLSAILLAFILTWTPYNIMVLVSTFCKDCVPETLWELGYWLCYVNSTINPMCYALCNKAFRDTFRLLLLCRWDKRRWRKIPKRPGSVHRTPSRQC

The nature of assay [9]: cAMP Responsive Elements (CRE) small molecule agonists, cell-based qHTS assay (AID 1963590). The procedure, abridged: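 FRET-based beta-lactamase readout (LiveBLAzer B/G, 2 h RT) quantified CRE activation in HEK 293T CRE-bla cells after 3 h treatment with DMSO-dissolved compounds.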
Assay [10] addresses D(2) dopamine receptor (Homo sapiens) (UniProt P14416). The experiment in a line: Dopamine D2 receptor (DRD2) small molecule agonists, cell-based qHTS assay (AID 1963594). Note: nearly all actives have a fitted effect of over 35% in size. The procedure, abridged:
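cAMP accumulation in DRD2-HEK293 cells measured by HTRF after 1 h detection; compounds added 10 min before NKH477 (200nM […]) forskolin-analogue stimulation, 30 min at room temperature, with Ro20-1724 present at 0.1 mM final.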

The target in assay [11] is Muscarinic acetylcholine receptor M1 (Homo sapiens) (UniProt P11229). Briefly: Cholinergic receptor muscarinic 1 (CHRM1) small molecule agonists, cell-based qHTS assay (AID 1963589). Note: nearly all actives have a fitted effect of over 35% in size. The gist of the method:
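Stable CHRM1-CHO cells (human receptor) were incubated 18 h, dye-loaded for 1 h at 37 C and exposed to test compounds for agonist activity, with calcium-dependent fluorescence followed kinetically.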

The target of assay [12] is Gonadotropin-releasing hormone receptor (Homo sapiens) (UniProt P30968). The experiment in a line: Human gonadotropin-releasing hormone receptor (GnRHR) small molecule agonists, calcium flux assay in GnRHR-HEK293 cells (AID 1920063). Note: nearly all actives have a fitted effect of over 35% in size. The procedure, abridged:
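Tox21-format agonist screen using human GnRHR-expressing HEK293 cells and a fluorescent calcium dye; kinetic 3-min fluorescence reading after compound addition, 15-point concentration series run in triplicate.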

Assay [13] is described as follows: p53 small molecule agonists, cell-based qHTS assay with rat liver microsomes (AID 1963578). The procedure, abridged: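 Agonist mode in p53RE-bla reporter cells, with compounds co-incubated 16 h at 37 C alongside 0.5 mg/mL rat liver microsomes and 0.5 mg/mL NADPH (final), followed by a 2 h LiveBLAzer detection step.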
Assay [14] in a line: p53 small molecule agonists, cell-based qHTS assay with human liver microsomes: qHTS cell viability counter screen (AID 1963579). Note: nearly all actives have a fitted effect of over 45% in size. The procedure, abridged: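 Metabolically activated exposure: compounds, human liver microsomes and NADPH (0.5 mg/mL final apiece) were added to p53RE-bla cells seeded 5 h earlier, left 16 h at 37 C, and then assessed for viability by CellTiter-Glo luminescence.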

The target of assay [15] is 5-hydroxytryptamine receptor 2A (Homo sapiens) (UniProt P28223). The experiment in a line: 5-hydroxytryptamine receptor 2A (HTR2A) small molecule agonists, cell-based qHTS assay (AID 1963587). Note: nearly all actives have a fitted effect of over 30% in size. The procedure, abridged:
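Kinetic calcium-flux fluorescence (2 min, 1 sec intervals) after compound addition in agonist mode. HTR2A-CHO cells were cultured 18 h, then dye-loaded 1 h at 37 C.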

The nature of assay [16]: cAMP Responsive Elements (CRE) small molecule antagonists, cell-based qHTS assay (AID 1963591; active = well fitted inhibition curve with a large enough effect in the signal ratio in the repeat runs, not every such curve was filed as active; the % refers to the signal ratio). The gist of the method: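 qHTS in CRE-bla HEK 293T cells: compound in DMSO, then 0.25 uM NKH477 (final), 3 h at 37 °C/5% CO2; beta-lactamase FRET read-out after 2 h substrate incubation.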
For assay [17], the target named is Beta-2 adrenergic receptor (Homo sapiens) (UniProt P07550). The experiment in a line: Adrenergic beta2 receptor (ADRB2) small molecule antagonists, cell-based qHTS assay (AID 1963592). Note: series mostly up to about 92 µM; nearly all actives have a fitted effect of over 50% in size. The gist of the method:
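Cells (CHO, stable ADRB2 overexpression) incubated 18-20hr at 37C; compounds added from DMSO; agonist mix (1nM isoproterenol, 100uM IBMX, 25uM Ro-20-1724) added; 0.5hr RT; d2-cAMP and anti-cAMP-cryptate added; 1hr RT; 665/615 nm read.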

The target in assay [18] is D(2) dopamine receptor (Homo sapiens) (UniProt P14416). The experiment in a line: Dopamine D2 receptor (DRD2) small molecule antagonists, cell-based qHTS assay (AID 1963595; active = well fitted inhibition curve with a large enough effect in the signal ratio in the repeat runs, with a control signal flat; the % refers to the signal ratio; note: potency is the fitted concentration of half-maximal effect). The procedure, abridged:
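Antagonist mode in DRD2-HEK293 cells: after compound addition with 0.1 mM Ro20-1724, cells received quinpirole (12 nM) and NKH477 (200 nM) for 30 min at room temperature; HTRF cAMP read after 1 h detection.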

Assay [19] concerns the target Beta-2 adrenergic receptor (Homo sapiens) (UniProt P07550). The experiment in a line: Adrenergic beta2 receptor (ADRB2) small molecule agonists, cell-based qHTS assay (AID 1963593).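 Note: CHO cells stably overexpressing human ADRB2.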 The procedure, abridged:
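CHO cells stably over-expressing ADRB2 were plated overnight at 37C, then dosed with compounds plus a stimulation mix containing 100uM IBMX and 25uM Ro-20-1724 for 0.5hr at room temperature. cAMP was measured by HTRF competition, 1hr.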

Sequence of Beta-2 adrenergic receptor (Homo sapiens) (P07550 whole entry, looked up): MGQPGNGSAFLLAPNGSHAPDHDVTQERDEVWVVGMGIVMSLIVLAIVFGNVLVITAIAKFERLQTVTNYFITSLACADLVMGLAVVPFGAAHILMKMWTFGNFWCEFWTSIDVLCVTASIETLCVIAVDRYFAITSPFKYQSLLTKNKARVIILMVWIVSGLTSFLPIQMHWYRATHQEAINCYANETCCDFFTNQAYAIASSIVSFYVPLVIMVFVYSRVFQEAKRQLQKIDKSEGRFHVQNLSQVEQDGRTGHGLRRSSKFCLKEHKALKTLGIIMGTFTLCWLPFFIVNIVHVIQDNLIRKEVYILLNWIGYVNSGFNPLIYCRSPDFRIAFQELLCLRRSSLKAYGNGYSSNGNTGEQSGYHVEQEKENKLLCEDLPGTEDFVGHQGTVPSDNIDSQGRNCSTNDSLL
Sequence of 5-hydroxytryptamine receptor 2A (Homo sapiens) (P28223 whole entry, looked up): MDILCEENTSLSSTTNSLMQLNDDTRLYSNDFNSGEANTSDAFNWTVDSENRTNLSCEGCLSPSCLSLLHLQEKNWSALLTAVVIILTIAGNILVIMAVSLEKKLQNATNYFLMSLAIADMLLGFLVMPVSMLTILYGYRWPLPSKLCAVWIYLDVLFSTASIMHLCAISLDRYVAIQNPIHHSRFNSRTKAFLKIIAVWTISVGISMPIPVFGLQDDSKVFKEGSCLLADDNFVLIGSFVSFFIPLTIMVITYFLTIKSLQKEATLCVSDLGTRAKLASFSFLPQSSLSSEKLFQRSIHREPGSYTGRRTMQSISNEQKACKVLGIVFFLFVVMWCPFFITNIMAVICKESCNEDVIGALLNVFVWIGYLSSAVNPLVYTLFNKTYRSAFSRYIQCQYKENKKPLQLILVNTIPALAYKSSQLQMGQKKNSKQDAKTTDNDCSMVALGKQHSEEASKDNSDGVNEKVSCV
Sequence of D(2) dopamine receptor (Homo sapiens) (P14416 whole entry, looked up): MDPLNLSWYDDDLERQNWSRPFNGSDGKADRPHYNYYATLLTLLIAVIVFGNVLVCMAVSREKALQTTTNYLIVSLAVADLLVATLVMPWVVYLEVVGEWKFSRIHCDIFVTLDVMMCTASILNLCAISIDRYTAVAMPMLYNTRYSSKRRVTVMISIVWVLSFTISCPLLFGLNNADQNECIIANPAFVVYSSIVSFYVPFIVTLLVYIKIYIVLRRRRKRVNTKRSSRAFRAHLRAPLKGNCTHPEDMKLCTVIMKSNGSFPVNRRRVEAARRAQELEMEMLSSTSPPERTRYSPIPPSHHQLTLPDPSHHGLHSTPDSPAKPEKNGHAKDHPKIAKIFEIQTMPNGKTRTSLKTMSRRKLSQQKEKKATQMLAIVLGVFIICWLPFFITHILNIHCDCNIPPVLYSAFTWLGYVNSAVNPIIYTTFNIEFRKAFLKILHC
Sequence of Gonadotropin-releasing hormone receptor (Homo sapiens) (P30968 whole entry, looked up): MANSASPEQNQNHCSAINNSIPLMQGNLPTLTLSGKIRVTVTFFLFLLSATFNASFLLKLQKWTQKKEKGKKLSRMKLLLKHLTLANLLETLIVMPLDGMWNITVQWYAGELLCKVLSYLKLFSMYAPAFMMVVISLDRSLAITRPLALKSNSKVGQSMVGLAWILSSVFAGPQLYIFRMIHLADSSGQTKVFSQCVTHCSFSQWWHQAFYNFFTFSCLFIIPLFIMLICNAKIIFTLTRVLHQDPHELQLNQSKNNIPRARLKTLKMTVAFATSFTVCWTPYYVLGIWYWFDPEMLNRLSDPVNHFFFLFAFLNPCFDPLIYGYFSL

On to `S=P(N1CC1)(N1CC1)N1CC1`, for which the Potency entry in assay [1], in assay [2], in assay [4], in assay [5], in [6] and in assay [7] was “inactive” each time. The Potency entry in assay [8], in assay [9] and in assay [10] was “inactive” each time. Also, in assay [3], the Potency was 34.1 µM (active).

Consider `Nc1ccc(N)c([N+](=O)[O-])c1`, for which the Potency result in assay [7], in assay [8] and in assay [11] was “inactive” in each case.

Turning to `CC(C)=CC(C)(C)C`, the Potency entry in assay [12], in [2], in assay [3], in assay [13], in assay [14] and in assay [4] was “inactive” each time. In addition, the Potency entry in [5], in assay [6], in assay [7], in assay [15], in assay [8] and in assay [11] was “inactive” in each case. The Potency entry in [9], in assay [16], in assay [17], in assay [10] and in [18] was “inactive” throughout.

Turning to `Cc1cc(O)c(Cl)c(C)c1Cl`, the Potency result in [1], in assay [2], in assay [3], in assay [13], in [4] and in assay [5] was “inactive” each time. Also, the Potency result in assay [6], in assay [15], in assay [8], in assay [11], in [9] and in [17] was “inactive” each time. Further, the Potency entry in assay [19], in assay [10] and in [18] was “inactive” each time.

For the compound `CC(CN)CCCN` (stereo not given), the Potency entry in assay [1], in assay [2], in [3], in [14], in assay [6] and in [7] was “inactive” each time. For the same compound, the Potency result in assay [15], in assay [8], in assay [11], in assay [9], in assay [16] and in [17] was “inactive” throughout. Moreover, the Potency result in assay [10] and in [18] was “inactive” throughout.

With `O=C1Cc2ccccc2C1`, the Potency result in assay [7], in [15], in assay [8], in assay [17], in assay [10] and in assay [18] was “inactive” throughout.

For `OCCN1CCN(CCCN2c3ccccc3Sc3ccc(Cl)cc32)CC1`, the Potency entry in [1], in [2], in [14], in [4], in assay [5] and in [10] was “inactive” throughout. Moreover, the Potency in assay [18] is 0.0266 µM (active).

For `CCCCCCCC1CCC(=O)O1` (stereo not given), the Potency result in [7], in assay [15], in [8], in assay [11], in assay [17] and in assay [19] was “inactive” in each case. Further, the Potency result in [18] was “inactive”.

As to `CS(=O)(=O)c1ccc([C@@H](CC2CCCC2)C(=O)Nc2cnccn2)cc1Cl`, the Potency result in assay [7], in [15], in assay [8], in assay [11], in assay [17] and in assay [19] was “inactive” throughout. The Potency result in assay [10] and in [18] was “inactive” each time.

Take `Nc1ccc(N=Nc2ccccc2)c(N)c1`: the Potency entry in [1], in assay [2], in assay [13], in assay [14], in [4] and in [5] was “inactive” each time. Besides, the Potency result in assay [6], in assay [15], in assay [11], in assay [9] and in assay [16] was “inactive” each time. The Potency in [7] was 1.64 µM (active); in [8], 23.2 µM (active).
